# Measurements as given in PubChem BioAssay (NCATS).
# Inconclusive results are not listed. Unmarked numbers belong to inactive results. Calls of active or inactive are those of the source. Calls come from the whole dose curve; as a rule, active = well fitted inhibition curve with a large enough effect; inconclusive = small, poorly fitted or top-dose-only effect; inactive = flat fitted curve, though single readings scatter.
# Target: Calcium and integrin-binding protein 1 (Homo sapiens) (UniProt Q99828)
# Sequence (Q99828 whole entry, looked up): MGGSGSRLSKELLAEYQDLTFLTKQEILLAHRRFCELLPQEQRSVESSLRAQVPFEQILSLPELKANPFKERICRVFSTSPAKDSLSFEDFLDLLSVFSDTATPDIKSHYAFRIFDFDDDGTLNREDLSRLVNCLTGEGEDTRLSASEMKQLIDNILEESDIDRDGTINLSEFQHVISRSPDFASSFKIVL
# Assay: Primary qHTS for Identification of Calcium Integrin Binding Protein 1 (CIB1) Competitor (AID 1508620); note: top concentration of the series differs between compounds
# Conditions: CIB1-GST / FITC-alphaIIb peptide fluorescence polarization; series mostly up to 114 µM; activity change, negative = inhibition: at the top concentration
# Procedure, shortened: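 Fluorescence polarization competition: GST-tagged CIB1 (1 uM final) preincubated with compound 15 min at room temperature, then FITC-labelled alphaIIb peptide (100 nM final) added. After 15 min at room temperature, polarization read at Ex 480/Em 540.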
# % is set by controls: 0 for no effect and ±100 for the full control effect.
SMILES,"activity change, negative = inhibition",Potency
O=C1CCc2cc(S(=O)(=O)Nc3ccccc3-c3ccccc3)ccc2N1,1.77%,–
FC(F)(F)c1ccccc1-c1nc(NCC#Cc2cccnc2)c2ccccc2n1,-7.09%,–
Cc1csc(CNc2ncnc3ccc(-c4ccc5c(c4)OCO5)cc23)n1,-4.53%,–
COCCNc1cc2c(cc1[S+](=O)([O-])Nc1ccc(C)c(C)c1)CCC(=O)N2,-1.9%,–
Fc1ccc(-c2nc(-c3ccncc3)nc3ccccc23)cc1F,1.35%,–
O=[S+]([O-])(c1ccc2c(c1)OCCO2)N1CCN([S+](=O)([O-])c2c(F)cc(O)cc2F)CC1,-0.145%,–
N#Cc1cccc(Nc2ncc(-c3cccc4ccccc34)o2)c1,4.15%,–
CCNC(=O)c1ccc(-c2ccc3ncnc(NCC4CCCO4)c3c2)o1 (stereo not given),-22.6%,–
COc1ccc(NC(=O)c2cnn3c(C)cc(C)nc23)cc1,2.74%,–
C[C@@H](O)c1ccc(-c2ccc3ncnc(NCc4cccs4)c3c2)o1,–,inactive
O=C(Nc1cccc(-c2nn3c(=O)cc(N4CCNCC4)nc3s2)c1)C1CCNCC1,-1.07%,–
Cc1c(C(=O)OCC2CCCCO2)[nH]c2c1C(=O)CC(c1ccco1)C2 (stereo not given),-21.8%,–
c1coc(-c2ccc3ncnc(NCc4cccs4)c3c2)c1,-14.8%,–
COc1cc(O)c(C(CC(=O)N2CCC(Cc3ccccc3)CC2)c2ccc(C)cc2)c(OC)c1 (stereo not given),1.79% [at 228 µM],–
Cc1ccc(NS(=O)(=O)c2ccc3c(c2)CCC(C)(C)O3)cc1C,-0.038%,–
Cc1cc(C)n2ncc(C(=O)Nc3ccc(S(C)(=O)=O)cc3)c2n1,0.128%,–
Oc1ccc(CNc2ccccc2Cl)c2cccnc12,14.3%,–
Oc1ccc(CNc2cccc(F)c2)c2cccnc12,13.5%,–
COc1cccc(C2c3c(ncn(-c4ccccc4C#N)c3=N)Oc3ccc4ccccc4c32)c1 (stereo not given),-0.988%,–
Cc1cnc(NC(=O)c2ccc(-c3cccc([N+](=O)[O-])c3)o2)s1,1.51%,–

SMILES,"activity change, negative = inhibition",Potency
Cc1cccc(C)c1-n1c(SCC(=O)Nc2ccc(F)cc2)nnc1-c1cccc([S+](=O)([O-])N2CCCC2)c1,-0.159%,–
Cc1cccc(-n2cnc3cc(C(=O)N4CCC(C#N)CC4)ccc32)c1,-0.663%,–
O=[S+]([O-])(c1ccc2c(c1)OCCO2)N1CCN([S+](=O)([O-])c2ccccc2Br)CC1,-1.82%,–
COc1ccc(C2Cc3ccccc3C(=O)N2Cc2ccccc2)cc1COc1ccc(NC(C)=O)cc1 (stereo not given),5.01%,–
Cc1ccc(-c2no[n+]([O-])c2C#N)cc1,-1.59%,–
O=[N+]([O-])c1ccc(-c2nc(Nc3ccc(F)c(F)c3)c3ccccc3n2)cc1,-2.54%,–
Cn1nnnc1Sc1ncnc2scc(-c3ccc4c(c3)OCO4)c12,4.77%,–
CC(=O)c1cccc(NC(=O)c2cnn3c(C)cc(C)nc23)c1,3.09%,–
Cc1ccc(-c2csc3ncnc(Sc4nnnn4C)c23)cc1,7.71%,–
COc1cc(NS(=O)(=O)c2ccc3ccccc3c2)c2ncccc2c1,-2.28%,–
O=C(Nc1ccc(-n2ccnc2)c(F)c1)Nc1nnc(-c2ccncc2)s1,-3.16%,–
CCc1ccc(NC(=O)c2[nH]c(C)c(C(C)=O)c2C)cc1S(=O)(=O)Nc1ccc(C#N)cc1,-7%,–
C#Cc1nc(Nc2cccc(Cl)c2)nc(NC2CCCC2)n1,6.86%,–
O=C(NC1CCCc2c1cnn2-c1ccc(F)cc1F)c1ccccc1 (stereo not given),3.46%,–
Cc1cc(C)nc(NC(=S)N2CCN(C3=Nc4ccccc4Oc4ccccc43)CC2)c1,-7.85%,–
O=C(NC1CCCc2c1cnn2-c1ccc(F)cc1F)c1ccncc1 (stereo not given),3.27%,–
Cc1ccc(OCCn2c(CCNC(=O)c3cccc(C#N)c3)nc3ccccc32)cc1,4.3%,–
CC(C)c1ccccc1-c1nccc(NCc2ccc(-c3cccnc3)cc2)n1,-1.04%,–
Cc1ccccc1-c1ccc(NC(=O)c2cccs2)cn1,-1.11%,–
O=C1CCCC2=C1C(c1[nH]ncc1Cl)NC(=NCc1ccccn1)N2 (stereo not given),-2.52%,–
